The supplement of paper PMC6555819

Legend:
Assay in all cases: PBM binding z-score (relative to random genomic background probes); higher = stronger binding; sequences stand for … in GC…GCGATTGACAGCGTAGAATGAAGG
[1] = system: PPARg:RXRa DBDmut IVT, anti-RXR (DBD mutation: RXRa K156A/R161A, NR concentration 270 nM, RXRa partner concentration 90 nM)
How it was run: (§1)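 Scanned fluorescence from custom Agilent 4×180K protein-binding microarrays was regression-normalized. Binding z-scores use random background probes as reference. Ligand-free nuclear receptor dimers were incubated on the arrays for 1 h and detected with antibodies against each partner (one per run).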

[2] = system: PPARg:RXRa IVT, anti-PPARg (NR concentration 270 nM, RXRa partner concentration 90 nM)
How it was run: as §1

[3] = system: PPARg DBDmut:RXRa IVT, anti-PPARg (DBD mutation: PPARg1 K132A/R137A, NR concentration 270 nM, RXRa partner concentration 90 nM)
How it was run: as §1

[4] = system: PPARg DBDmut IVT, anti-PPARg (DBD mutation: PPARg1 K132A/R137A, NR concentration 270 nM)
How it was run: as §1

[5] = system: PPARg homodimer (NR concentration 180 nM)
How it was run: as §1

[6] = system: PXR:RXRa (NR concentration 270 nM, RXRa partner concentration 90 nM)
How it was run: as §1

[7] = system: PXR homodimer (NR concentration 270 nM)
How it was run: as §1

[8] = system: RARa:RXR (NR concentration 270 nM, RXRa partner concentration 90 nM)
How it was run: as §1

[9] = system: RARa homodimer (NR concentration 270 nM)
How it was run: as §1

[10] = system: RARb:RXRa (NR concentration 270 nM, RXRa partner concentration 90 nM)
How it was run: as §1

Sequence	PBM binding z-score [1]	PBM binding z-score [2]	PBM binding z-score [3]	PBM binding z-score [4]	PBM binding z-score [5]	PBM binding z-score [6]	PBM binding z-score [7]	PBM binding z-score [8]	PBM binding z-score [9]	PBM binding z-score [10]
CCTACTGGGCGATCAGGTCATTGATATCAACGTT	1.18	1.66	-0.36	-0.403	0.86	1.29	0.227	1.47	0.157	1.6
TCATATAGGTAACAGGTGAAAGTCGGTGTGGTAA	5.02	4.81	0.985	1.02	1.4	0.896	0.535	0.876	1.18	1
GCTTTTAGTTGAAAGGGCAACCGAATGATTCTCG	0.524	0.732	0.316	0.582	0.658	0.695	-0.255	0.953	-0.0621	2.16
GGAACGAAGGCAAAGTTGATAGCATCTGTCGACG	-0.211	0.452	-0.0938	0.0461	-0.879	-0.707	-0.569	-0.458	-0.886	-0.337
ACTAGCAAGCCAAGTTTGGGTCACTCAAACAAAG	-0.834	0.332	-1.3	-0.652	-0.225	0.253	-0.636	0.968	-0.901	0.801
CCTCGGAGGACAACAGGAAGTCAGAGCTGCCAGA	-0.28	-0.806	-1.35	-1.22	0.0465	-0.665	-0.485	-0.454	0.0942	0.863
TAGCCTAGGTCATTGGGTCAGTATAGTACGCATC	4.09	4.95	0.491	0.952	3.71	2.99	0.622	3.67	0.571	4.06
CCTACTGGGCCAAAGGTTATTGATTCCAATGCTC	5.27	5.88	0.256	-0.287	0.925	1.39	0.0532	2.34	-0.256	1.53
GCGACTGGGGCATCAGCAGGTGACCATAACTTAA	4.17	3.33	-0.697	-0.862	0.0227	-0.51	-0.76	-0.136	-0.252	0.702
TGTATTAGTTGATTAGGGCAACCGAAACAGCGGA	0.222	1.62	1.15	1.19	1.28	-0.072	0.169	0.311	1.53	0.862
CCGACTGTGGCAAGGTTACCATAACGCACAGCCA	1.15	0.507	-0.345	-0.505	0.63	0.176	0.241	0.594	0.511	0.885
TCTTGTAGATTAAAGGTTAAGAAAGCCGAAGCCT	1.85	2.24	0.866	0.455	1.17	1.13	0.203	2.09	1.4	1.53
ACAGACAGGTGAGTGAAGGTAACACAGCTGGACG	0.662	0.632	0.226	-0.221	0.391	-0.00194	0.205	0.574	0.248	0.597
CCTAGCAGGCCACTCTGGGTCACTCAAGGCTTGA	2.5	3.22	-0.679	-2.2	0.299	1.04	-0.493	1.32	-0.337	1.55
GCTAGTTGGTCAGTAAAAGGTCTCACACCGGTCG	0.501	0.748	0.0123	-0.176	0.542	-0.0714	0.00189	0.298	-0.00415	1.19
ATCTCTAGGTAACCAAGTTCAGTGTATGCCGAAC	3.75	3.04	0.877	1.39	0.882	1.9	1.95	0.828	1.09	1.08
GCTGCTAGGTCAGGTTGGTCAGCTATCGGGTACG	2.93	2.58	-0.776	-0.675	1.22	0.328	-0.458	0.73	-0.348	3.46
TTACCAATGTGAGCTGAGGTCGTTGATCCAACTC	-0.252	-0.0612	0.679	-0.281	-0.49	2.46	0.562	1.53	-0.185	0.439
ACTATTAGTTGAGACGCGGGCAACCGATAGGTTG	-0.288	-0.175	0.481	0.188	-0.291	-0.299	-0.208	-0.588	-0.0314	0.15
TCCTATAGGTAAACAGGTGAAAGTCCGTAAGTTA	3.29	3.06	0.2	0.663	0.672	0.638	0.0288	0.69	0.325	0.692
ATACCAAGGTGATCGTGAGGTCGTTGTTACTAAC	0.34	1.36	0.414	0.123	1.05	2.84	1.29	2.11	0.23	1.3
CCTATTAGTTGACCATAAGGTCAACCGAAGCTCG	1.02	2.48	2.56	1.37	4.93	4.62	2.57	5.3	3.95	3.72
CGAACTAGGTCAAGGAAAGTGAATCTCCGCACGC	7.89	8.29	1.18	0.515	1.22	0.813	-0.499	1.62	0.0155	3.9
ATAAGTAGGTTAAGGGTCATTCAGGTTGGTTCGC	7.68	7.64	2.34	2.31	5.84	5.44	4.03	6.12	3	3.75

Sequence	PBM binding z-score [1]	PBM binding z-score [2]	PBM binding z-score [3]	PBM binding z-score [4]	PBM binding z-score [5]	PBM binding z-score [6]	PBM binding z-score [7]	PBM binding z-score [8]	PBM binding z-score [9]	PBM binding z-score [10]
TGGCCTAGGTCATTCAGGGGCCAGTATAGAAAGC	1.06	2.22	-0.515	-0.779	1.82	2.48	-0.213	3.77	0.313	3.94
CCGACTGGCGCAAAGGTTACCATACTCAGTACGA	0.771	2.5	-1.09	-0.747	0.747	1.7	-0.233	2.04	-0.0622	1.75
TAGCCTACGTCATGGGCCAGTATACCACGCGAAC	-0.818	-0.288	-0.41	-0.97	-0.836	-0.57	-0.465	-0.541	-1.11	-0.332
TAGCCTAGGTCATGGGCCAGAATACCACGCGAAC	1.38	3.09	-0.303	-0.638	0.86	1.54	-0.601	2.51	0.121	3.73
TCTATTAGTTGAAGGGCAACAGACGAGTCCGTTT	2.12	0.473	0.759	0.516	1.01	0.991	0.988	0.764	1.52	1.55
TCTATTAGTTGATTAAGGCAACCGAAACAGCGGA	2.31	0.341	1.4	0.689	0.977	0.454	0.378	0.873	1.34	0.0773
GTACCAAGGTGAATAGGTGGTTGATGAGTAGGCG	1.79	1.93	0.268	-0.307	0.741	-0.428	0.469	-0.021	0.656	1.21
ATATGTGGGTTAAGGGTCATTCAGGTTGGTTCGC	7.01	7.51	2.4	2.39	3.88	5.53	3.93	6.07	3.29	3.59
TGAATGAGGTTATACGATCAGGGAACGTTGCAAA	0.677	1.61	0.964	0.564	0.291	0.89	-0.167	1.48	0.115	1.15
TCTCGGAGGACACGAGAGGTCAGAGCTCGACATC	1.28	1.31	-0.0103	-0.495	1.51	3.78	0.385	3.56	-0.143	3.84
CGTCCAAGGTCAAAGGTCAGTGTAGAGATGACGG	4.11	5.93	0.888	1.64	5.56	7.16	1.91	8.91	3.88	5.94
CAGCCTACGTCAGGGCCAGTATAGGAGGAACGTT	-0.745	-0.587	-0.356	-0.405	-0.116	-0.512	-0.548	0.00174	-0.296	-0.405
GGAAAGAGGGCAAAGTTGATAGCATCTGTCGACG	3.73	3.74	1.03	-0.31	1.67	1.77	0.468	2.25	0.527	2.77
CCTACTGGCCCACGAAAGGTCATTGATTCAGTGA	-0.126	0.861	-0.814	-1.14	3	5.2	1.92	5.64	2.79	3.94
CCTATTAGTTGACCATAAGGGCAGCCGAAGCTCG	0.366	0.178	-0.234	-0.298	1.6	0.00471	0.575	0.385	1.64	1.29
CCTACTGGGCCAAAGTTCATTGATTCCAATGCTC	4.73	6.06	-0.1	-0.115	4.94	4.5	8.31	2.99	0.508	3.13
ACTTACGGGTCAACGAGGTTGTAGCACGCGTATA	3.1	3.83	2.28	1.73	3.47	4.95	1.29	5.07	0.713	4.04
CTCGAAAGGTCGTGCTCAGGTGAGTCTACCAAAC	1.08	1.81	-0.131	-0.101	1.24	3.07	0.183	3.94	-0.14	3.86
TTACCAAGGTGAAATGTCGTTGATGCACGCCTTG	2.04	2.84	0.312	0.465	0.892	0.271	-0.455	0.706	-0.394	1.44
TCGAGTAGGTTAGGGGCATTTAGAATGGCGTCGA	2.14	1.43	-0.441	-0.569	0.734	0.534	0.61	0.611	0.362	0.962
CCTCGGAGGCCAACAGGAGGTCAGAGCTGCCAGA	-0.0138	0.518	-0.818	-1.87	1.58	2.35	0.122	2.83	0.23	2.98
TATACAGGGTCAAAGGCCACAGTACGAATGTCGA	2.84	5.48	3.56	1.95	3.1	4.85	0.619	7.09	1.53	4.45
TAGCCTAGGTCGTTGGGCCAGTATAGTACGCATC	-0.226	0.592	-0.845	-0.754	-0.186	-0.0683	-0.446	0.0528	-0.627	1.02
GTACCAAGGTTAATAGGTCGTTGATGAGTAGGCG	1.85	3.6	0.0971	-0.158	2.1	1.69	0.273	2.82	0.938	2.5
